Broadly, the inhibition is the change of the read-out against control, counted positive when it falls.

About 3,300 (1.5%) of roughly 220,000 compounds were called active. For the sample, actives were picked, then their nearest neighbours and some compounds at random. A number with no mark means an inactive call.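 Rule for the calls: active = compounds that cut the protein-peptide binding signal by more than 50% relative to plate controls in a single-dose test; inactive = the rest.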

Our source for the inhibition values is PubChem BioAssay AID1022 (Emory University Molecular Libraries Screening Center, 2008).

The target of the experiment is Induced myeloid leukemia cell differentiation protein Mcl-1 (Homo sapiens) (UniProt Q07820). The experiment is described as follows: Mcl-1/Noxa binding inhibitors, primary screen, biochemical, TR-FRET, 1536-well (AID 1022).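 Note: His-tagged Mcl-1 with rhodamine Noxa BH3 peptide and terbium anti-His antibody; 0% = Mcl-1 plus Noxa peptide wells and 100% = peptide-only wells.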 To be noted: TR-FRET Mcl-1/Noxa peptide binding, 2 h; at 21.7 µM; active compounds read high. (TR-FRET usually uses a lanthanide donor and a delayed reading to cut background.)
Induced myeloid leukemia cell differentiation protein Mcl-1 (Homo sapiens), sequence (Q07820 whole entry, looked up): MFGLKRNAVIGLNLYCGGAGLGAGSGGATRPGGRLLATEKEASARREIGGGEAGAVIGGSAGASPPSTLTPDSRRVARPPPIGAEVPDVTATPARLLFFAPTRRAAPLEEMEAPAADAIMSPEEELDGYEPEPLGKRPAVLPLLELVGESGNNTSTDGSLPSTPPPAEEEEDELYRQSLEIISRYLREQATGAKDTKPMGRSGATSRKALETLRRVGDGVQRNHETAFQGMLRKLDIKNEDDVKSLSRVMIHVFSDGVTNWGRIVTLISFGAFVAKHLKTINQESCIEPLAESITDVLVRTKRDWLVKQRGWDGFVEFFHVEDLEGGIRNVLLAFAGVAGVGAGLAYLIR
Consider `Cc1ccc(N2NC(=O)/C(=C/C=C/c3ccco3)C2=O)cc1C`, for which the inhibition was 6.33%.

Regarding `Cc1c(-c2cccc(Cl)c2)nc2ccccc2c1C(=O)OCC(=O)N(C)C1CCS(=O)(=O)C1` (stereo not given), the inhibition is 13.3%.

In the case of `O=C(COC(=O)C1CCCCC1)Nc1ccc([N+](=O)[O-])cc1`, the inhibition is -0.21%.

For `O=C(N/N=C/c1ccc([N+](=O)[O-])o1)c1cn(-c2ccccc2)nc1-c1ccc(F)cc1`, the inhibition is 65.5% (active).

In the case of `COc1ccc(NC(=O)/C(C#N)=C\c2cc(OC)c(OCc3ccc(C(=O)O)cc3)cc2Br)cc1`, the inhibition was 61.8% (active).

Take `COC(=O)c1sc(=S)n(-c2ccccc2)c1N`: the inhibition is 16.2%.

Consider `CC(=O)Nc1ccc(C(=O)/C=C/c2ccc[nH]2)cc1`, for which the inhibition was 15.7%.

Regarding `Cc1ccc(S(=O)(=O)N/N=C\c2cc3c(cc2[N+](=O)[O-])OCO3)cc1`, the inhibition is 35.1%.

As for `COc1cc2c3c(c1)/C(=C1/SC(=S)NC1=O)C(=O)N3C(C)(C)C=C2C`, the inhibition was 64% (active).

Regarding `Cc1ccc2c(c1)c1ncn(Cc3ccc(F)cc3)c(=O)c1n2C`, the inhibition is -20.4%.

Turning to `O=C(Cn1nnc(-c2ccccc2)n1)NCc1ccccc1`, the inhibition was -34.6%.

With `CCn1c(-c2cc(OC)ccc2OC)csc1=Nc1c(C)n(C)n(-c2ccccc2)c1=O`, the inhibition was 10.7%.

Consider `CC(NC(=S)NNS(=O)(=O)c1ccc(C(C)(C)C)cc1)c1ccccc1` (stereo not given), for which the inhibition is -17.7%.

On to `COc1ccc(-c2csc(Nc3ccccn3)n2)cc1`, for which the inhibition is 19.1%.

`COc1ccc(OCC(O)CNCCNc2nccc(C(F)(F)F)n2)cc1` (stereo not given): the inhibition is -8.04%.

Turning to `O=C(O)Cc1sc(-c2ccc(C(=O)O)cc2)nc1-c1ccccc1`, the inhibition is 15.3%.

Take `CCOc1ccc(NC(=S)NC(=O)/C=C/c2ccc(OC)cc2)c([N+](=O)[O-])c1`: the inhibition is 63.1% (active).

For the molecule `COc1ccc(CS(=O)/C(Cl)=C(/Cl)C(=O)Nc2ccc(OC)nc2)cc1` (stereo not given), the inhibition is 43.3%.

As to `CCc1nnc(NC(=O)c2sc3nc(C)cc(COC)c3c2N)s1`, the inhibition is 22.4%.

On to `CCN(CC)CCN(C(=O)c1cccc([N+](=O)[O-])c1)c1nc2ccc(OC)cc2s1`, for which the inhibition is 19.8%.

Consider `CSC1=N/C(=C\c2ccc3c(c2)OCO3)C(=O)S1`, for which the inhibition was 5.49%.

For the molecule `O=C(NCCN1CCOCC1)c1ccc2c(c1)N(Cc1ccc(Cl)cc1)CCS2`, the inhibition is 16.4%.

Consider `COc1ccc(NC(=S)Nc2ccccc2Cl)cn1`, for which the inhibition is 16.9%.

As for `CCn1c(SCC(=O)Nc2sc(C)c(C)c2C#N)nnc1C1CC1`, the inhibition was 29.1%.

In the case of `CCC(=O)N1CCCc2ccccc21`, the inhibition was -6.7%.

For the molecule `CCOC(=O)N1CCN(C(=O)c2ccc(S(=O)(=O)c3ccc(C)cc3)c(NC(C)=O)c2)CC1`, the inhibition is 2.03%.

Turning to `O=C(CSc1ncn[nH]1)Nc1nc(-c2cccc([N+](=O)[O-])c2)cs1`, the inhibition is 0.73%.

Regarding `Cc1cc(-c2n[nH]c(=S)n2/N=C/c2ccco2)n[nH]1`, the inhibition was 5.82%.

Regarding `CN(C)c1ccc(/C=N\S(=O)(=O)c2ccccc2)cc1`, the inhibition is 2.37%.

For `CC(=O)Nc1ccc(NC(=O)CSc2ncnc3c2cnn3Cc2ccccc2)cc1`, the inhibition is 9.1%.

`N#Cc1c(C(F)(F)F)cc(-c2cccs2)nc1N1CCCCC1`: the inhibition is -6.66%.

As to `Oc1c(C(c2ccccn2)N2CCOCC2)ccc2cccnc12` (stereo not given), the inhibition was 5.37%.

`COC(=O)c1cccc(NS(C)(=O)=O)c1`: the inhibition is -15.1%.

As for `COc1ccc(C)cc1Nc1nc(-c2c(C)[nH]c3ccccc23)cs1`, the inhibition was 12.8%.

In the case of `COc1ccc2nc(Nc3nc4ccc(NC(C)=O)cc4s3)sc2c1`, the inhibition is 70.9% (active).

For the molecule `Cc1coc2c(O)cc3c(c12)OC1(N2CCCCC2)C(=O)NCCCC31` (stereo not given), the inhibition is 62.4% (active).

With `C=CCNC(=S)N1CCc2[nH]c3ccccc3c2C1`, the inhibition is 2.21%.

For the molecule `C/C=C(\C)C(=O)N1CC2(CC(c3cccc(NC(=O)CCCCC)c3)=NO2)C[C@@H]1C(N)=O` (stereo not given in full), the inhibition was -15.7%.

As to `Clc1ccc2nc(-c3ccccc3)nc(C(Cl)Cl)c2c1`, the inhibition was -22.1%.

On to `COc1ccc(/C=C/c2nnc(NC(=O)C(C)C)s2)cc1`, for which the inhibition was 12.2%.

On to `Cc1ccc(NS(=O)(=O)c2ccc(C)c(NC(=O)COc3ccc4ccccc4c3)c2)c(C)c1`, for which the inhibition was -15.7%.

With `Cc1cc(=O)[nH]c(=S)[nH]1`, the inhibition was 4.28%.

In the case of `O=c1cc(CO)oc(C(Nc2cccc([N+](=O)[O-])c2)c2ccccn2)c1O` (stereo not given), the inhibition was 70.7% (active).

Turning to `CCOc1ccc2[nH]c(=O)c(C(c3nnnn3CCOC)N3CCOCC3)cc2c1` (stereo not given), the inhibition was -4.39%.

`O=c1c(/C=N/O)coc2ccc(Cl)cc12`: the inhibition was 4.15%.

For `CSc1sc(C(=O)NNC(=O)c2ccc(Cl)cc2)c2c1C=CCC2`, the inhibition was 0.01%.

For `COc1cc(OC)c(C(=O)Nc2ccccc2-c2ccccc2)cc1OC`, the inhibition was 2.98%.

Consider `Cc1ccccc1NC(=O)CN1C(=O)N/C(=C\c2cccn2-c2cccc(C(=O)O)c2)C1=O`, for which the inhibition is 40.1%.

In the case of `COc1ccc(NC(=S)NCC2CCN(c3ccc(OC)cc3)C2)cc1` (stereo not given), the inhibition was 67.3% (active).

For `Cc1c(NC(=O)C(=O)N/N=C/c2cccs2)c(=O)n(-c2ccccc2)n1C`, the inhibition is -17.4%.

As for `Nc1nc(SCc2ccccc2Cl)n[nH]1`, the inhibition was -21.7%.

For the molecule `COc1ccc(OC)c(Nc2nc3ccccc3n3cnnc23)c1`, the inhibition was 16.9%.

As for `O=C(NCc1ccccn1)c1ccc2nc(-c3ccco3)c(-c3ccco3)nc2c1`, the inhibition is 91.8% (active).

Turning to `Cc1ccc(-c2nc(C)sc2CC(=O)O)cc1`, the inhibition is 6.4%.

With `COC(=O)c1nc(NC(=O)c2ccc(Cl)cc2)n[nH]1`, the inhibition was -8.02%.

Turning to `O=c1c(-c2ccc(Cl)cc2)[n+]([O-])c2ccccc2n1OCc1nc2ccccc2[nH]1`, the inhibition is -16.2%.

For `CCCCCCCN=C(C)c1ccccc1O`, the inhibition was -3.31%.

Consider `CC(C)c1ccc(Nc2nnc(SCC(=O)c3nnc(-c4ccccc4)o3)s2)cc1`, for which the inhibition was 104% (active).

With `COc1ccc(/C=C/C(=O)Nc2ccc(C)cc2)cc1S(=O)(=O)N1CCOCC1`, the inhibition is 8.12%.

For the molecule `Cc1cc(-c2nc(C)c(-c3nnc(SCC(=O)Nc4ccccc4)n3C)s2)no1`, the inhibition is 3.26%.
